Our source for the normalized growth values is PubChem BioAssay AID1159580 (chemical genetic matrix, 2015).

Each structure is given as a SMILES string. The whole screen tested about 5,500 compounds, of which about 2,000 (36%) were called active. Not shown: some 18% with an inconclusive outcome. The list shows a part of the results. A number with no mark means an inactive call. No stated cut-off is given here; in the data, active means normalized growth mostly below about 0.91 (no sharp cut-off); inconclusive means no clear call, values can overlap the other calls; inactive means mostly above about 0.92.

A short description of this test: chemical genetic growth profiling, strain panel (AID 1159580).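 Further: tested at 20 µM; growth read once vehicle control cultures reached saturation at 30 °C; 1 = growth at the plate median or of vehicle wells; lower values mean less growth of the strain.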 As to conditions: S. cerevisiae deletion strains, growth OD.
Setting [1] is: locus YAL040C, strain CLN3, active compounds read low.
[2] abbreviates: locus YCL061C, strain MRC1 (second series), active compounds read low.
Setting [3] is: locus YDR363W, strain ESC2, active compounds read low.
Where [4] appears, read: locus YER002W, strain NOP16, active compounds read low.
The mark [5] stands for this setting: locus YGR078C, strain PAC10, active compounds read low.
The mark [6] stands for this setting: locus YMR307W, strain GAS1, active compounds read low.
[7] abbreviates: locus YNL175C, strain NOP13, active compounds read low.
[8] abbreviates: locus YNL197C, strain WHI3, active compounds read low.
[9] abbreviates: locus YNL224C, strain SQS1, active compounds read low.
Setting [10] is: locus YOR083W, strain WHI5 (second series), active compounds read low.
Setting [11] is: locus YPL241C, strain CIN2, active compounds read low.

On to `CC(C(O)c1ccc(O)cc1)N1CCC(Cc2ccccc2)CC1` (centres undefined), for which the normalized growth was 0.932 (locus YAL013W, strain DEP1, active compounds read low); 1.03 under setting [1]; 0.959 under setting [2]; 0.872 (active) (locus YDR150W, strain NUM1, active compounds read low); 0.94 under setting [3]; 1.01 under setting [4]. The normalized growth reads like this: under setting [5], 1.01; (locus YGR229C, strain SMI1, active compounds read low) 0.785 (active); under setting [6], 0.994; under setting [7], 0.935; under setting [8], 1.03; under setting [9], 1.03. The normalized growth was 1.04 under setting [10]; 0.75 (active) (locus YPL055C, strain LGE1, active compounds read low); 0.944 (active) under setting [11].

For `C[C@@H](CN1CCC(Cc2ccccc2)CC1)[C@@H](O)c1ccc(O)cc1`, the normalized growth is, setting by setting: under setting [1], 1.07; under setting [2], 0.996; under setting [3], 1.01; under setting [4], 1.01; under setting [5], 0.996; (locus YMR263W, strain SAP30, active compounds read low) 1. The normalized growth is 1.05 under setting [6]; 1.03 (locus YNL128W, strain TEP1, active compounds read low); 0.993 under setting [7]; 0.999 under setting [8]; 1.02 under setting [9]; 0.979 (locus YNL322C, strain KRE1, active compounds read low). The normalized growth was 1 under setting [10] and 0.99 under setting [11].
